Assay outcomes (PubChem BioAssay)
The list is not random: actives were taken first. Their share in the collection is about 3%.
PPC-1+TRAIL kill = compounds killing PPC-1 cancer cells with TRAIL present, primary screen, TRAIL potentiator project, ATPLite luminescence, uHTS; AID 1443, 2008; 220,000 compounds, 0.41% hits; PPC-1 cells + TRAIL, ATPLite viability luminescence; cell killing (% activity), % at 4 µM or 5 µM;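 active = cell killing above 50% in the first pass at 4 µM, then a duplicate retest at 5 µM averaging 50% or more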;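 also: plate controls were cells with TRAIL plus DMSO for no effect and medium-only wells lacking cells for full effect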
SENP7 inh = SENP7 protease inhibitors, primary screen, biochemical, luminescence, uHTS | recombinant SENP7, Z-RLRGG-aminoluciferin luminescence, 40 min | AID 434973, 2010 | 330,000 compounds, 1.5% hits | inhibition, % at 5 µM;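 active = inhibition above about 50% at the single test dose, limit read from the data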;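 also: plate controls were DMSO with enzyme for no effect and no enzyme buffer wells for full effect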
SENP8 block-1 = human SENP8 protease inhibitors, primary screen, biochemical, fluorescence, Nedd8 protein substrate, uHTS; Sentrin-specific protease 8 (Homo sapiens), Q96LD8; recombinant SENP8; inhibition, % at 20 µM; 360,000 compounds, 0.64% hits; AID 602440, 2012; in the data active = inhibition mostly above about 40%, no sharp cut-off; inactive = mostly below about 27%
SENP6 block = SENP6 protease inhibitors, primary screen, biochemical, luminescence, uHTS; inhibition, % at 10 µM; 330,000 compounds, 1.8% hits; Sentrin-specific protease 6 (Homo sapiens), Q9GZR1; Recombinant SENP6 catalytic domain, aminoluciferin luminescence;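 active = inhibition above about 50% at the single tested dose, limit read from the data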;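 also: plate controls were DMSO wells with enzyme for no effect and DMSO wells lacking enzyme for full effect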
Target sequence (Q9GZR1 628-1112 limits assumed): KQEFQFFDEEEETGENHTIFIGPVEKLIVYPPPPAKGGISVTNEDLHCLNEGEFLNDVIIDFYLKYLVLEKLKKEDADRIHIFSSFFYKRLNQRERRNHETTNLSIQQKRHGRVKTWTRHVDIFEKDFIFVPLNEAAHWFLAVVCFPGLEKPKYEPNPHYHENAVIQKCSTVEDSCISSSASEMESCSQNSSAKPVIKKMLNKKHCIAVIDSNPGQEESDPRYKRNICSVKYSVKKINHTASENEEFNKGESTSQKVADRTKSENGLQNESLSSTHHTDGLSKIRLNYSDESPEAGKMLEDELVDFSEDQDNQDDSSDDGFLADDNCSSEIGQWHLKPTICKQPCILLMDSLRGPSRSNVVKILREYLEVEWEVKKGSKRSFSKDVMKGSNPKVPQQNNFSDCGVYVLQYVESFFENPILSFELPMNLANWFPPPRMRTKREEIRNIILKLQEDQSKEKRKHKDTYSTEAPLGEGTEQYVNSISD
C8 TRAIL sens = viability loss with TRAIL in NB7+C8 cells, primary screen, TRAIL sensitizer project, cell-based, ATPlite luminescence. inhibition (viability loss, TRAIL sensitization), % at 10 µM. 360,000 compounds, 1% hits. AID 624354, 2012;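 active = compounds causing at least 50% loss of cell viability in the single-dose screen, relative to plate controls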
SENP8 block-2 = SENP8 protease inhibitors, primary screen, biochemical, luminescence; Sentrin-specific protease 8 (Homo sapiens), Q96LD8; purified SENP8, Z-RLRGG-aminoluciferin cleavage; inhibition, % at 10 µM; 330,000 compounds, 1.2% hits; in the data active = inhibition above about 50%
SENP8 conf = SENP8 protease inhibitors, retest, confirmation, biochemical, luminescence, single concentration; shares compounds with SENP7 inh; Recombinant SENP8, Z-RLRGG-aminoluciferin luminescence, 60 min; inhibition, % at 12.5 µM; 6,200 compounds, 40% hits;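 active = mean inhibition across replicates above about 50%, limit read from the data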
SENP6 confirm = SENP6 protease inhibitors, confirmation, biochemical, luminescence, single concentration. shares compounds with SENP7 inh. recombinant SENP6, Z-RLRGG-aminoluciferin luminescence. inhibition, % at 12.5 µM. 6,200 compounds, 58% hits
SENP7 confirm = SENP7 protease inhibitors, retest, confirmation, biochemical, luminescence, single concentration; recombinant SENP7, Z-RLRGG-aminoluciferin luminescence, 40 min; shares compounds with SENP7 inh; AID 488917, 2010; inhibition, % at 12.5 µM; 6,200 compounds, 69% hits
Casp3 SENP sel = caspase-3 protease inhibitors, confirmation, selectivity assay for SENP inhibitor project, biochemical, single concentration. shares compounds with SENP7 inh. purified caspase-3, Z-DEVD-aminoluciferin luminescence, 60 min. 6,200 compounds, 60% hits. inhibition, % at 12.5 µM. AID 488918, 2010;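 active = mean inhibition above about 50%, limit read from the data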;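 also: plate controls were enzyme with DMSO for no effect and wells without caspase-3 for full effect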
Luc interf = counter-screen for SENP inhibitors: luminescence interference. shares compounds with SENP7 inh. Pre-incubated SENP8/Z-RLRGG-aminoluciferin, luciferase luminescence interference. inhibition, % at 12.5 µM. 6,200 compounds, 39% hits;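 active = mean inhibition above about 50% when retested at one dose, limit read from the data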;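 also: plate controls were DMSO wells with completed reaction for no effect and substrate without enzyme for full effect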
Active calls of the source: *.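 The calls were made as follows, unless noted: active = mean inhibition above about 50% in the one-dose retest (limit read from the data); inactive = the rest.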

N/C(=N\OC(=O)CCC1CCCC1)c1ccccc1 was read as PPC-1+TRAIL kill -2, SENP7 inh 17, SENP8 block-1 5, SENP6 block 69*, C8 TRAIL sens -6, SENP8 block-2 41, SENP8 conf 72*, SENP6 confirm 71*, SENP7 confirm 89*, Casp3 SENP sel 83* and Luc interf 53*.
COC(=O)N1CCCCC1c1cc(C(=O)NCc2cccnc2)no1 (centres undefined) was read as SENP8 block-1 7 and C8 TRAIL sens -16.
CCOC(=O)Cc1csc(NC(=O)c2ccoc2C)n1 was read as PPC-1+TRAIL kill 5, SENP7 inh 89*, SENP8 block-1 -6, SENP6 block 88*, C8 TRAIL sens 11, SENP8 block-2 74*, SENP8 conf 84*, SENP6 confirm 84*, SENP7 confirm 94*, Casp3 SENP sel 93* and Luc interf 83*.
For COc1ccc(C(CNC(=O)c2ccc(C)c(S(=O)(=O)N3CCCCC3)c2)N2CCCC2)cc1 (centres undefined) the results were SENP8 block-1 -1 and C8 TRAIL sens -5.
Screening C/[N+]([O-])=C\c1cccc(OCCN2CCN(c3ncc(C(F)(F)F)cc3Cl)CC2)c1 returned SENP7 inh -2, SENP8 block-1 -2, SENP6 block -7, C8 TRAIL sens -3 and SENP8 block-2 1.
`CCOc1cc(/C=N/NC(=O)CCCC(=O)NC2CCCCC2)ccc1O` gave PPC-1+TRAIL kill 13, SENP7 inh 1, SENP8 block-1 6, SENP6 block 1, C8 TRAIL sens 9 and SENP8 block-2 0.
Screening OC(c1ccccc1)c1nc(-c2cc3ccccc3o2)cs1 (centres undefined) returned SENP8 block-1 -14 and C8 TRAIL sens 10.
Screening Cc1csc(NC(=O)c2cc3ccccc3o2)n1 returned SENP7 inh 90*, SENP8 block-1 -64, SENP6 block 85*, C8 TRAIL sens 65*, SENP8 block-2 79*, SENP8 conf 86*, SENP6 confirm 82*, SENP7 confirm 97*, Casp3 SENP sel 90* and Luc interf 86*.
`O=C(NC(=S)N1CCN(c2ccc([N+](=O)[O-])cc2)CC1)c1ccccc1Cl` gave PPC-1+TRAIL kill 20, SENP7 inh 8, SENP8 block-1 39, SENP6 block -8, C8 TRAIL sens -2 and SENP8 block-2 1.
For CC(=O)c1ccc(NC2=C(N3CCOCC3)C(=O)c3ccccc3C2=O)cc1 the results were PPC-1+TRAIL kill -6, SENP7 inh 9, SENP8 block-1 59*, SENP6 block 53*, C8 TRAIL sens 16, SENP8 block-2 29, SENP8 conf 21, SENP6 confirm 56*, SENP7 confirm 37, Casp3 SENP sel 9 and Luc interf 2.
`N/C(=N\OC(=O)c1cccs1)c1ccc(Cl)cc1` gave PPC-1+TRAIL kill 19, SENP7 inh 68*, SENP8 block-1 18, SENP6 block 61*, C8 TRAIL sens 39, SENP8 block-2 51*, SENP8 conf 5, SENP6 confirm 6, SENP7 confirm 11, Casp3 SENP sel 7 and Luc interf 11.
`O=C(N/N=C/c1ccncc1)c1cccs1` gave SENP7 inh 2, SENP8 block-1 9, SENP6 block 9, C8 TRAIL sens -2 and SENP8 block-2 -14.
Screening CCC(C)c1ccc(NC(=O)c2ccco2)cc1 (centres undefined) returned SENP7 inh 74*, SENP8 block-1 8, SENP6 block 85*, C8 TRAIL sens 73*, SENP8 block-2 70*, SENP8 conf 79*, SENP6 confirm 78*, SENP7 confirm 94*, Casp3 SENP sel 71* and Luc interf 67*.
Screening O=C(c1ccc(S(=O)(=O)N2CCCC2)cc1)N(c1ccccc1)C1C=CS(=O)(=O)C1 (centres undefined) returned SENP7 inh 2, SENP8 block-1 3, SENP6 block 63*, C8 TRAIL sens 2, SENP8 block-2 0, SENP8 conf 6, SENP6 confirm 6, SENP7 confirm 5, Casp3 SENP sel 0 and Luc interf 2.
CSc1ccccc1NC(=S)Nc1cc(C)cc(C)c1 was read as PPC-1+TRAIL kill -28, SENP7 inh -9, SENP8 block-1 15, SENP6 block -18, C8 TRAIL sens -19 and SENP8 block-2 -8.
`O=C(Nc1cccc2nsnc12)c1ccc2c(c1)OCO2` gave PPC-1+TRAIL kill -4, SENP7 inh 60*, SENP8 block-1 -407, SENP6 block 69*, C8 TRAIL sens 2, SENP8 block-2 52*, SENP8 conf 30, SENP6 confirm 66*, SENP7 confirm 77*, Casp3 SENP sel 67* and Luc interf 11.
`COc1ccc(OCC(=O)N/N=C(\C)c2cccs2)cc1` gave PPC-1+TRAIL kill 15, SENP7 inh -5, SENP8 block-1 11, SENP6 block -2, C8 TRAIL sens -11 and SENP8 block-2 -10.
`CC(=O)Nc1ccc2nc(-c3cccn3C)[nH]c2c1` gave SENP7 inh 4, SENP8 block-1 -142, SENP6 block -7, C8 TRAIL sens 0 and SENP8 block-2 1.
O=C(c1ccccc1)c1ccc2ccccc2c1 was read as SENP8 block-1 15 and C8 TRAIL sens 4.
